Experimental data taken from PubChem BioAssay (Tox21).
Records with an inconclusive call do not appear. Where a call stands in place of a potency, no number is given. Activity calls are given as the source filed them. Unless noted, calls come from the whole dose curve; as a rule, active = well fitted cell-killing curve with a large enough effect in the repeat runs; inconclusive = weak or mixed curves, or effect the other way; inactive = flat fitted curve, though single readings scatter.

Molecular target: Thyrotropin-releasing hormone receptor (Homo sapiens) (UniProt P34981)
Sequence (P34981 whole entry, looked up): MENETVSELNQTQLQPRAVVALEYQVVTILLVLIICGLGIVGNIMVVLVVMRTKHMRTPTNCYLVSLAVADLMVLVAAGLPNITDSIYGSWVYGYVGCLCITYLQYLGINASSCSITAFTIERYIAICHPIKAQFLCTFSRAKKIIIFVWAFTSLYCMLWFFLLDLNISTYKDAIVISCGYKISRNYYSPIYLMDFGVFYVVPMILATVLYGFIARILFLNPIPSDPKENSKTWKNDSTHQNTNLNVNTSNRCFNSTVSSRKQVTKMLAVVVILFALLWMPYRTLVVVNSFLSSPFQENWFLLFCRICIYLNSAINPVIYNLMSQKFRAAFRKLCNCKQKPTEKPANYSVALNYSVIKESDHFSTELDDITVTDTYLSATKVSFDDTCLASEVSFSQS
Assay: qHTS assay to identify small molecule agonists of the thyrotropin-releasing hormone receptor (TRHR) signaling pathway (AID 1346891; calls by dose curve;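 note: HEK293 cells expressing TRHR with calcium dye readout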)
Conditions: TRHR-HEK293 calcium fluorescence, agonist mode; series mostly up to 57.6 µM
Method in brief: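 Agonist-mode calcium mobilisation screen: TRHR-transfected HEK293 cells cultured overnight (18 h), dye-loaded for 2 h at 37 °C, exposed to compounds, and monitored by fluorescence for 3 min.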

SMILES	outcome
CCOP(=S)(OCC)Oc1cc(C)nc(C(C)C)n1	inactive
Nc1ccc([As](=O)(O)O)cc1	inactive
Oc1ccc(Cl)cc1	inactive
Oc1c(Br)cc(Br)cc1Br	inactive
O=C/C=C/c1ccccc1	inactive
Nc1ccc(N)cc1	inactive
Cc1cccc(N)c1	inactive
CNC(=O)O/N=C/C(C)(C)S(C)=O (stereo unspecified)	inactive

System: not listed separately
Assay: Human pregnane X receptor (PXR) small molecule agonists, qHTS cell viability counter screen (AID 1346977); note: nearly all actives have a fitted effect of over 50% in size
Conditions: PXR-Luc HepG2 viability, CellTiter-Fluor, 24 h; series mostly up to 92.4 µM
Method in brief: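 Measures live-cell protease fluorescence (CellTiter-Fluor) in PXR-Luc HepG2 cells treated 24hr with compounds at 37C. Cells had 5hr to attach before pin transfer of DMSO solutions.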

SMILES	Potency
CCCCCCCCCCCCCCCCCC(=O)O	inactive
CN1C(=O)CCS(=O)(=O)C1c1ccc(Cl)cc1 (stereo unspecified)	inactive
CC[N+](=O)[O-]	inactive
[N-]=[N+]=CC(=O)OC[C@H](N)C(=O)O	inactive
CCOP(=S)(OCC)Oc1cc(C)nc(C(C)C)n1	inactive
Nc1ncc([N+](=O)[O-])s1	inactive
C/C=C/c1ccc2c(c1)OCO2	inactive
Clc1cnc(Oc2ccc(Oc3ncc(Cl)cc3Cl)cc2)c(Cl)c1	inactive
CN(C)NC(=O)CCC(=O)O	inactive
COC(=O)Nc1cccc(OC(=O)Nc2cccc(C)c2)c1	inactive
Nc1ccc([As](=O)(O)O)cc1	inactive
CCSC(=O)N1CCCCCC1	inactive
O=C(O)C1C(C(=O)O)C2(Cl)C(Cl)=C(Cl)C1(Cl)C2(Cl)Cl (stereo unspecified)	inactive
NNc1ccccc1	inactive
C=CC(=O)OCC(CC)CCCC (stereo unspecified)	inactive
CC(=O)C1CCOC1=O (stereo unspecified)	inactive
OCC(O)CCl (stereo unspecified)	inactive
Cc1ccc(N)cc1	inactive
Oc1ccc(Cl)cc1	inactive
Nc1cccc(Cl)c1	inactive
Cc1cc(Cl)ccc1OC(C)C(=O)O (stereo unspecified)	inactive
Oc1c(Br)cc(Br)cc1Br	inactive
Cc1ccccc1N	inactive
